These results are taken from PubChem BioAssay (EPA / NIEHS).

Activity calls are given as the source filed them. Rule for the calls: active = hit-call score of the fitted dose curve at least 0.9, where 1 is the maximum; inactive = score below 0.9.

Read-out in one assay: Matrix Metallopeptidase 1 (MMP1), MMP1 (gene 4312)
The experiment in a line: BSK_BE3C_MMP1: BioMAP Diversity Plus: BE3C Assay for Matrix Metallopeptidase 1 (MMP1) Biomarker Activity (AID 2283024). The following applies: primary human bronchial epithelial cells; actives raise or lower the signal. Summed up:
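ELISA read-out of MMP1 in human lung bronchial epithelial primary cultures, 24 h post-dose; bidirectional curve fit vs DMSO baseline, gain or loss of signal scored.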
For `Nc1nc(N)nc(-c2ccccc2)n1`, the result was inactive.

`C=CC(=O)NCOCCCC`: the outcome was inactive.

In the case of `CCOC(=O)C1=NOC(c2ccccc2)(c2ccccc2)C1`, the result was inactive. As for `CC(C)C(=O)OCCc1ccccc1`, the outcome was inactive. On to `CCOC(=O)/C=C\C(=O)OCC`, for which the result was inactive.

Read-out in the next assay: not listed separately
Briefly: BSK_3C_Vis: BioMAP Diversity Plus: 3C Assay for Morphology Visualization (AID 2283025).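 For AC50: light microscopy image of cell morphology used as background control; cells imaged 24 h after dosing.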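 Note: fitted both ways so gain or loss versus DMSO counts.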 Conditions: primary human endothelial cells (HUVEC). Summed up:
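HUVEC, 3C system; light microscopy of morphology at 24 h post-dose. Bidirectional fit vs DMSO baseline. Secondary readout, background-control function.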
For the compound `Cc1ccc([N+](=O)[O-])cc1N`, the result was inactive.

Take `C=CC(=O)NCOCCCC`: the result was inactive.

For orientation: AC50 means the midpoint of the concentration-response curve, whichever way the signal moves. `CCCCCCCCCCCC(C)=O`: the AC50 was 37.8 µM (active). Consider `CCOC(=O)C1=NOC(c2ccccc2)(c2ccccc2)C1`, for which the outcome was inactive.

Consider `CC(C)[N+](C)(CCOC(=O)C1c2ccccc2Oc2ccccc21)C(C)C`, for which the outcome was inactive.

For the compound `Oc1ccc(/C=C/c2cc(O)cc(O)c2)cc1`, the AC50 was 20 µM (active). Consider `C=CCCCCCCCCC=O`, for which the outcome was inactive. `C=C(C)C(=O)OCCCCCCCCCCCC`: the outcome was inactive.

For `CC(C)c1cccc(C(C)C)c1N`, the half-maximal activity concentration (AC50) was 37.5 µM (active). For the compound `CCOC(=O)/C=C\C(=O)OCC`, the result was inactive. `CC=C(C)C(C)=O`: the outcome was inactive.
